The list is not random: actives were taken first. Their share in the collection is about 7.4%.
SMN2 splice up – enhancers of SMN2 splice variant expression; HEK293 SMN2-luciferase splicing reporter, luminescence, 30-36 h; Potency, µM (series often up to 46.1 µM), for inactives: top-dose activity change, positive = activation, most hits filed as activators; 2.8% of 210,000 active; note: % of control where 0% means no effect; nearly all actives have a fitted effect of over 55% in size
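qHTS luciferase splicing reporter: luminescence rises when SMN2 exon 7 is included in transfected HEK293 cells. Compound exposure lasted 30-36 h at 37C, with 4.5 mM final sodium butyrate as control, followed by a ONE-Glo read.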
NPC1 prom act – NPC1 promoter activation. Huh7 NPC1 promoter luciferase reporter, 24 h. Potency, µM (titrated, usually from 9.22 µM), for inactives: top-dose activation, most hits filed as activators. 2.4% of 320,000 active; note: % of control where 0% means no effect; nearly all actives have a fitted effect of over 60% in size
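Luciferase expression driven by the NPC1 promoter was measured in stably transfected Huh7 cells after a 24 h compound incubation, using a luciferase reagent and a luminescence read.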
FLuc counter – counter-screen for miR-21 project: firefly luciferase inhibitors or activators; P08659; purified FLuc, Km substrates, luminescence inhibition; Potency, µM (top dose mostly 57.5 µM), for inactives: at the highest dose activity change, negative = inhibition, usual class: inhibitors; 6.9% of 360,000 active; AID 588342;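 note: plate controls were vehicle for no effect and reference inhibitor for full effect; nearly all actives have a fitted effect of over 55% in size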
Target sequence (P08659 whole entry, looked up): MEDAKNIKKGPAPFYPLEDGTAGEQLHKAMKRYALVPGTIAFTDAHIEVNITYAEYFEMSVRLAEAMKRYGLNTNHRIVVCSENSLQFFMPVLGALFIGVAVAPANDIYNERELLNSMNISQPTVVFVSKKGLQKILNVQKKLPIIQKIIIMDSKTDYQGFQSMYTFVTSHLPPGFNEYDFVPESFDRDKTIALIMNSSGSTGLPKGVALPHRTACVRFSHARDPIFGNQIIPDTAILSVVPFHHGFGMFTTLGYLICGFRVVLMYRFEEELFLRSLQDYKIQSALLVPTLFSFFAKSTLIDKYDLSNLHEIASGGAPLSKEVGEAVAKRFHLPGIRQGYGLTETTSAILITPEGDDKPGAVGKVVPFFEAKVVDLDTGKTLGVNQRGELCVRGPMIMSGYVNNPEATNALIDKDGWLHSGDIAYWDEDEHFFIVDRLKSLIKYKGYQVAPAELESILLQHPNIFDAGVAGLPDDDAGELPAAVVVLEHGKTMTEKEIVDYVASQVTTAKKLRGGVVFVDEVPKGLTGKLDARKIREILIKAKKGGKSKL
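Purified P. pyralis luciferase (10nM final) with 10uM D-luciferin and 10uM ATP (Km levels) in 50mM Tris acetate pH 7.5, 10mM Mg acetate, 0.01% Tween-20, 0.05% BSA; qHTS 6-point titration, ~60 µM downward; luminescence read.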
KinaseGlo FLuc – counter-screen: inhibitors of Kinase-Glo firefly luciferase | Kinase-Glo luciferase, ATP luminescence, 8 min | Potency, µM (top dose mostly 38.3 µM), for the others: top-dose activity change, negative = inhibition, most hits filed as inhibitors | 0.28% of 200,000 active | AID 1379; note: % is set by controls: 0 for no effect and ±100 for the full control effect; nearly all actives have a fitted effect of over 60% in size
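Kinase-Glo luciferase light output from ATP and luciferin was measured with 10 uM ATP, within the enzyme's linear range. Buffer: 50 mM imidazole pH 7.2, 50 mM KCl, 7 mM MgCl2, 0.01% Tween 20, 0.05% BSA; luminescence read after 8 min at ambient temperature.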
ELG1 genotox – induces genotoxicity in HEK293T cells with luciferase-tagged ELG1; HEK293T ELG1-luciferase reporter, luminescence, 16 h; Potency, µM (doses to about 46 µM), without a hit: at the top dose activity change, positive = activation, actives largely listed as activators; 1.3% of 330,000 active; AID 504466; note: % of control where 0% means no effect; nearly all actives have a fitted effect of over 60% in size
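Cells (2,000/well) expressing the ELG1-luciferase fusion are dosed by pin tool and kept 16 hr at 37 °C, 5% CO2. Signal comes from ONE-Glo luciferase reagent after 30 min at room temperature.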
Rab9 promoter act – activates the Rab9 promoter | Huh7 Rab9 promoter-luciferase reporter, luminescence, 24 h | Potency, µM (highest dose often 9.22 µM), for the others: at the top dose activation, negative = inhibition, usual class: activators | 2.8% of 320,000 active; note: % of control where 0% means no effect; nearly all actives have a fitted effect of over 60% in size
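Huh7 cells stably carrying Rab9 promoter–luciferase reporter, plated 1500 cells/well, compound added after 2 h and incubated 24 h at 37 °C; luciferase luminescence then read after 10 min with detection reagent.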
Numbers without * were called inactive; ? = inconclusive; / = no result shown; [ ] = another dose, or the depositor's remark. Calls come from the whole dose curve; as a rule, active = well fitted curve in the direction sought with a large enough effect; inconclusive = small, poorly fitted or top-dose-only effect, or another doubt; inactive = no such curve, though single readings can be large; an effect the other way counts as inactive or inconclusive. Potency is the fitted concentration of half-maximal effect.

SMILES | SMN2 splice up | NPC1 prom act | FLuc counter | KinaseGlo FLuc | ELG1 genotox | Rab9 promoter act
Cc1ccc(NC(=O)c2ccco2)c([N+](=O)[O-])c1 | 22µM* | 2.8µM* | ? | -4% | ? | 2.8µM*
CCOC(=O)c1sc2nc3c(SCCC(=O)O)cc(C(=O)c4cc(OC)ccc4O)cn3c(=O)c2c1C | -20% | 1% | 3µM* | 1% | 1% | 2%
Nc1nc(C2CC2)c(Sc2sc(N)nc2C2CC2)s1 | 16µM* | 1% | -1% | -3% | -6% | -3%
O=C(COC(=O)/C=C/c1cccc(C(F)(F)F)c1)NC1CCS(=O)(=O)C1 (configuration not stated) | / | 0% | / | / | 4% | 3%
COc1cc(/C=C2/C(=N)N3C(=NC2=O)SN=C3S(C)(=O)=O)ccc1OS(=O)(=O)c1ccc(C)cc1 | / | 0% | -19% | / | -1%[9.26 µM] | 0%
COC(=O)c1ccc(CSC2=NCCS2)cc1 | 18µM* | ? | ? | 3% | ? | ?
N#Cc1c(N2C(=O)Nc3ccccc3N2O)sc2c1CCCCCC2 | 18% | 9% | ? | 0% | -3% | 1%
CCS(=O)(=O)N1CCc2nc(-c3ccccc3)sc2C1 | / | 0.63µM* | 4.8µM* | / | ? | 1.1µM*
Cc1cccc(N2CSC3=C(C#N)C(c4ccc(C)o4)CC(=O)N3C2)c1 (configuration not stated) | 6% | -3% | 17µM* | -8% | ? | 4%
O=C(N/N=C/c1ccc(Cl)c([N+](=O)[O-])c1)c1ccc2nc[nH]c2c1 | -6% | -4% | ? | -4% | -1% | -6%
COc1cccc(-c2ocnc2C(=O)Nc2ccc3c(c2)CCC3)c1 | / | -1% | 19µM* | / | 16% | 9%
COc1ccc(/C(N)=N/OC(=O)Cc2ccccc2OC)cc1 | -10% | 15% | ? | 1% | 2% | 1%
C/C(=N\Nc1ccc(Cl)c(C(=O)O)c1)c1ccc2c(c1)OCO2 | 16µM* | 2.2µM* | 15µM* | 4% | ? | 1.6µM*
O=S(=O)(NCC(c1ccco1)S(=O)(=O)c1cccs1)c1ccc(F)c(C(F)(F)F)c1 (configuration not stated) | / | / | -12% | / | / | /
COc1cc(SC)ccc1C(=O)Nc1ccc2c(c1)CCC2 | / | 4µM* | 2.1µM* | / | ? | 4µM*
CCCCOC(=O)c1ccc(OC(=O)c2sc3ncn(Cc4ccccc4Cl)c(=O)c3c2C)cc1 | / | / | 2% | / | / | /
O=C(Nc1ccc2c(c1)OCO2)c1cccc(F)c1 | ? | / | 12µM* | -24% | / | /
Clc1c(-c2nnc3n2CCC3)sc2ccccc12 | 8% | -1% | 21µM* | -1% | 23% | 2%
O=[N+]([O-])c1ccccc1S(=O)(=O)N/C(=N/S(=O)(=O)c1ccccc1)c1ccccc1 | / | / | / | / | 0% | /
CC1=NN(c2nc(-c3ccc(F)cc3)cs2)C(=O)C1 | -6% | 0% | 17µM* | 0% | 2% | 2%
COc1ccccc1/C=N/NC(=S)NCc1ccco1 | / | 2% | -3% | / | -2% | 1%
Fc1ccccc1CSc1nnc(-c2cccs2)o1 | 13µM* | 1.8µM* | 5.4µM* | 8% | 8.2µM* | 1.8µM*
COc1cc(NC(=O)CSc2ncnc3scc(-c4ccccc4)c23)c(C(=O)O)cc1OC | 20% | 0% | 15µM* | 1% | 2% | -5%
Cc1c(C(=O)Nc2nc(-c3ccccn3)cs2)oc2ccccc12 | / | 16% | 9.5µM* | / | -1% | 7%
CCCC(=O)N1CCCC(c2nc(-c3cccc(OC)c3)no2)C1 (configuration not stated) | 11µM* | 3.5µM* | 9.5µM* | -3% | ? | 1.4µM*
CCOc1ccccc1NC(=O)[C@@H](NC(=O)c1ccccc1F)C(C)C | / | 0% | -1% | / | -1% | 0%
COc1ccc(/C=N/NC(=O)C2C(C=C(Cl)Cl)C2(C)C)c(OC)c1 (configuration not stated) | -7% | -7% | 0% | 2% | -8% | -3%
Cc1ccccc1N1CC(c2nnc(NC(=O)c3ccco3)s2)CC1=O (configuration not stated) | / | / | -18% | / | / | /
CC(=O)Oc1ccc(-c2nc3cc(Cl)ccc3c(=O)o2)cc1 | / | -4% | -11% | / | -3% | 6%
